How the values were obtained:
ETS1 [1] = biological target: T1, ETS1 (UniProt P14921); experiment: ETS1 binding intensity (PBM fluorescence), ETS1 alone (arbitrary fluorescence units); higher = stronger binding; details: ETS1 concentration 1 nM; RUNX1 concentration 0 nM
T1 sequence: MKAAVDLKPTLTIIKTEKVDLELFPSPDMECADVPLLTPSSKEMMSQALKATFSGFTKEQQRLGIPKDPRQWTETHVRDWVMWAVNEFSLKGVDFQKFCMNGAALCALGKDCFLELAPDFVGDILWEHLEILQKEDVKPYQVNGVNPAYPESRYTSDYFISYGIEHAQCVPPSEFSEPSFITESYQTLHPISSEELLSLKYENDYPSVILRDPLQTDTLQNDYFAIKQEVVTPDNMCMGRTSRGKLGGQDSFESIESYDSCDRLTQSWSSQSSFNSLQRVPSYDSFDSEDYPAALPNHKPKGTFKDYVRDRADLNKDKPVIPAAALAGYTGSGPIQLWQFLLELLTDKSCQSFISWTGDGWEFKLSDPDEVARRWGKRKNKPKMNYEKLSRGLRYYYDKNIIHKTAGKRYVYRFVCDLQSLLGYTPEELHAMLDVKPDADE

RUNX1 = RUNX1 (UniProt Q01196); experiment: RUNX1 binding intensity (PBM fluorescence), RUNX1 alone (arbitrary fluorescence units); higher = stronger binding; details: RUNX1 concentration 2 nM; ETS1 concentration 0 nM
RUNX1, sequence (Q01196 whole entry): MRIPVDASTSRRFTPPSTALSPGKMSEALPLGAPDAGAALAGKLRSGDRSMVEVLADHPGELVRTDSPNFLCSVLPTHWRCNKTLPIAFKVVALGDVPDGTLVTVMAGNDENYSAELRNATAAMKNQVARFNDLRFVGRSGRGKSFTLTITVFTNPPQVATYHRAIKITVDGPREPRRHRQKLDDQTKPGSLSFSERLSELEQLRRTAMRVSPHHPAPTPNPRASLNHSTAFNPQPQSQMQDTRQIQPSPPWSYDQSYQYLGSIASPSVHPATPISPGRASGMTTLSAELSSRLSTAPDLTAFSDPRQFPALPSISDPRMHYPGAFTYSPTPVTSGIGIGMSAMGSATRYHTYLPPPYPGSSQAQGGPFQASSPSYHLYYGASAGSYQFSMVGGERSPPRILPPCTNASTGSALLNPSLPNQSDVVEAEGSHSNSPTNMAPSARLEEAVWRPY
Method: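 Cooperative gcPBM on 36-bp genomic probes with neighbouring ETS1 and RUNX1 sites. Recombinant human RUNX1 (2 nM) was incubated alone or with ETS1 (25 nM) and detected with anti-RUNX1 antibody plus Alexa488 secondary. Values are medians over 4 replicate spots; the RUNX1+ETS1 data were normalised to the RUNX1-only data. The probes sit in constant array flanks that are not printed.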

ETS1 [2] = biological target: T1, ETS1; experiment: ETS1 binding intensity (PBM fluorescence) in presence of RUNX1, normalised to ETS1-only experiment (arbitrary fluorescence units); higher = stronger binding; details: ETS1 concentration 1 nM; RUNX1 concentration 25 nM
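Throughout, for RUNX1 binding intensity (PBM fluorescence), RUNX1 alone: Full-length recombinant human RUNX1 bound to double-stranded 36-bp genomic probes on a high-density microarray, scored as Alexa488 fluorescence per spot via anti-RUNX1 antibody, median of four replicate spots.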

Sequence	ETS1 binding intensity (ETS1 [1])	RUNX1 binding intensity (RUNX1)	ETS1 binding intensity (ETS1 [2])
TGGGGCTAGGCTTCCGGGGCTCTGCGGTCCTCGGCC	481	662	623
ACTGCACGGCTGGGAGGATGTGGTCACACACGCCAC	1380	869	11400
AGCGGCCGAAGGAAGTGACGTTTGCGGCAGTAAGGC	997	1130	1450
ACCCCGGAAGTGTGGGCGCGGCTGCGGTTTAACCCG	2640	2220	15900
CCTGTTTCCTGCCATCTGCCCTTCCTTTGTGGTCAA	774	3310	1260
TTCTGTAGCTTAGGATGTGGGTTTCTTTGTTTCTGA	452	926	1020
TCCCCACACTTCCGGCCCCGCCCGCACAGCCGCACC	3270	1130	4360
AGCAACAACAAAGGAAGTGGCGGCCGCAGGGGGAGG	1320	795	2160
CATCAAGTATTTCCTCACGCAAGCAACCGCATCCAT	392	1180	634
GTTTGAAGGGAAGTGGGTGTTGACCTGCGGGCAACT	483	806	948
GCTTCTTCAGCCACATCCTGACCACAGCCCAGATTC	496	2350	1270
TTTCCTCGGATTCCCGGATGTGGGTGAGTTCATTTG	5690	809	9630
AGCGCGCCGCCGACCGGATGCGGGAACTGGGCTCGG	11800	715	19400
GGGGGCGGAAGTTTCGGTGCATTGTGGGTTCTCCTG	1260	920	1980
CCGCGCACCCGGAACTACCTCCCGACCCGCATCCCC	562	1290	592
AGATTAGATGCAGGATGTGGTATACAAAGGCACGTT	2530	823	7140
ACCAGCAACGGAAATCAGATCTCTTGTGGTTATTAT	1480	994	7160
TGCAGCCTATTTCCTCTAACCCGCAGATCCACTATG	536	1470	728
AGAAGCTTCTACAGGAAACCACTAATGGAGACAGAG	1440	782	1970
TCTAACGCTGAAGGAGGATGTGGTTTCCTATTGGAC	1770	880	11500
GTGGTCGGGAGGGGAAGTGAGGCGGTTACCTCGGCG	684	790	689
ACCGGATGCCGGGGCACCGCCAGATGTGGCCACGAG	1500	746	1730
GAAGCTACTCTGGTTTCCTGTGGTTTTCTGAGCACT	597	1260	1320
GCTGCCGGAAAAGGCGCCGAGGTAACCGCCTCACTT	479	903	496
ACCTCTCTCACTTCCTACCAGAGAACCACAGCCAAG	538	1490	404

Sequence	ETS1 binding intensity (ETS1 [1])	RUNX1 binding intensity (RUNX1)	ETS1 binding intensity (ETS1 [2])
TCTTTAAAACCCGGAAGTTCCTGTGGTTCATACGCT	8500	978	16500
CTGCTGCCGCGAACAGGAAACCACTACAATCAGGAG	2840	816	4530
GTCCCCGACTTCCGCTCTCGGTTGGTGGTTGGCTTT	2370	894	3430
GGCTTTCCGTTCAAGGATCTTTTTGCGGTCTTTGTC	445	1610	777
TGACATGGCTTCCGCCTTGGGCTTTGTGGTCTCCCA	513	890	1150
GGCTTCCGCCTGCCGAGCGGCCCCGGACCGCAGGCC	343	830	768
GAAAGCTGCACTATTTCCTGAGGTTAGAGGTTTAAA	522	815	502
GGGAACTGGGGAAGGGGATGTGGTAACCAGAACCAC	543	869	2600
GTTGTCTTCTTCCTGAGTAAACCGCAGTGCAGAGAA	456	5250	1120
GACTATGTGCTTCCGGTCTCCAATACCGCAGGAGGG	4950	981	13600
GAACTTCCGGGACCACGTGACGTAGAACCACAACAA	587	815	1100
ATCATCTAGGAGACAGGATGTGGTTAGGGTGTTAAA	6360	1070	59800
AATGGCGGGAAGTAAGAGGAATGTGGGCCTGACTGC	499		386
CACTCCCCCATTCCGGCTGCAGGTTGAGGTTTGGAA	517		571
TAAAGCGGAAGGGGCCGGCTCTGCGGCCTGGCCGCT	553		770
TACCACTGAAAGGATGTGCGGGTAGAAATGAGCAAT	830		938
CGGTGGCTTCCGGCCCATGGCGGTGGTTGGTGACTC	807	770	953
TGGTTAGGGAGAGGGGGATGTGGTTAGGGTGAGGGA	530	1110	3960
GTTAGAGGAAGAGGAAGCGGTCAAGAGATCGTCACA	956	766	1280
GAGCAACCAGGAAGAGCTTTGGCTGTGGGCTAAGAT	511		441
TACCACCTCAGGATGTCTGAACCACATGCAAGCAGG	439		571
CCGCCACCGGAAGCGCCCTCCTAATCCCCGCAGCGC	6290	978	6170
GTCGTGTTTGGCTTCCTGTGGGCACGCCTGCGTAGC	589		516
ACAGGAAGTCAGCTGAGTACCGAGCAAGCCGCATGC	1770		2090
TTACTTCTCAGGAAGCGCTGTGGGGCTGGGGTTGCT	676		513

Sequence	ETS1 binding intensity (ETS1 [1])	RUNX1 binding intensity (RUNX1)	ETS1 binding intensity (ETS1 [2])
TGTCCGGGCAGGAAGGGGTGCTCTGTGGGCTTGGAG	948		1050
CACCCAAGGATATGCTTTTTTTTGGCAAGCCACATC	430		451
GCTCCCTGGACAGGATGTGGTGCCGAGTAAACAGCT	4470	645	5380
GCTTCGTTTCCCGCCGGGGCTCACCGCGCCCCCCTA	621		615
GAGTTGCTTCCGGCCGTGTTGGTGGTCTGAATTGAG	1590	802	1830
CTTTCGCTTCCTTTCCCCGCCTCTTAGTCCCGCAGA	464		363
TGCCCCCTCCCCCTTCCGCTGTGGCCACCGGCTTTG	764		780
GAGCGGAAACCCGAGAGTCAGTTCAACCACAGCCAC	592	889	980
CTGCGTCCCGGAAGGAGCGAGCTTGCGGAGCGTGAA	710		542
TGGGACGAGTGGGCGGAAACAGCCGCAGGTCTCTCT	1990		2750
GTGGCTATGGGAAGTGGGGTGCGGTTTCTGCCGGGG	554	1340	3070
ACTACAACTTCCGACTTGCATCACTGCGGTGGCGCT	425	942	573
GTCTTGTACCCTAGAGGATGTGGTAGCCCTAAATAA	1060		2290
CGGTCAGGTCGCAGGAAACCACAGCGGCAGCGCGGC	732	1370	1870
TCGCTTCCTGCTCCACTTCTCGGCGCCCACATCTCC	514		523
CCGACCTTAACGACATCCTGCGGCTCAGCGTGGAGG	489		437
CAGAGACACCTGCGGAAGCCACAGGGAGGTCACAGA	495		613
TCATATCCGGCAGGAATGGGTTTTGTGGCTTTGTGC	752	1670	1400
ACTTACTTCCCGACGTCACAGCCTCCGACACCACAG	471		423
AGCGGTGTTTCAGGATGTGAGGGCCCGCAGGAGCCG	666		837
CTCTGAAGGAAGTGATGTTAGACGGCTGTGGGTGGT	545		785
GGGGAAGAGGAAGCTGTGTCCGCGGTGCAAGGGGTT	533		542
ATTACAGGAAGTATGTCCTCCTCTGCCTAACCACTG	2270	831	2210
CAGTCTCCTTCCGCGTCACCTCTGTGACCGCTGTGC	414		583
TTTCCTACAGAAGGATGTGGTTGGTGGGTTTGGTTT	619		3210

Sequence	ETS1 binding intensity (ETS1 [1])	RUNX1 binding intensity (RUNX1)	ETS1 binding intensity (ETS1 [2])
ACAGGAAACTAAAATAAGAACAGAAAACCAAGACAG	865		852
CATGAGAAACATCCTGCCCAACCACCTGACTACAAG	492		511
CCGGGCCTCCAGACGGAACTGTGGGCGAGGGGAGGG	470		404
CCAGCCTCCCCTTTCCTGTCTGTGGCAGGAGCGTGC	505		512
CTAAGTGCTCTTCCTGCCAACCTGTGGGCGCCTGGC	559		686
GAGGAGGCTGAGGAGGAAGTGCGGTGGCTGTTCTGC	1290		1470
CAGGGAAGTTCGAACTGGGCGGGGCCCACCGCAGTT	336		488
ATGTGCGTGTGCACAGGAAAACCACTGCCAGTATTT	756		789
CCATTCCCGGGCTTCCGCGGTGTCCCCACCCCCTAA	673		652
CTGGAAACCATTTCCTTTGTGGCCATGAAACAATGG	594		601
TGACGGCCAGGAAGCCTGAAGCCGCAGGGGCCGCCG	345		595
TGTTGGCTGTCCTCCGGAAACCCGCGCCTGGGTCGC	1820		1930
TGGTTAAGCAGTGCAGGATGTGGGCTGCACTGCTAA	2590		3930
AAAAAATGGAGGAAGTTACCTCCAGTGGTTTTGTGA	751		1310
GGAGGGCTTCCTGCCCACCACCACCCACAGCAGCTG	730		676
CCGAGACACATGGGATGTGGGCGGGAGGAGGAATTG	715		941
GCAAGGTGGAGAGGAGGATGTGGCTTACCAGCAATT	1280		1990
TCCAGCCGGACGCGATGCCTGGAGGCTGCGGGCGCC	328		597
AAGCTGAAAAGGGGATGTGGTTGCCTGCCTGTGGGA	534		863
TTCTTGTTTCCTGTCAAGGGAGGCTCTGACCACCTC	728		753
GCAGGAAATGACGTCAGACCTCACTGCGGGTCTGAG	853		1010
AGCCCTCTGCAACTTCCCGGCCCCACAGCCCCACCC	678		575
CCAGAAAGCTCCTCCTTCCGCCACAACACGATCACT	538		451
TCGGTGAAGGACGGAAGATGATAGCCACATTTCTTC	512		485

From the supplement of paper PMC10681739
